“And” between values parts separate entries of the source, which are not always exact repeats. Equal entries are not always repeated. About 2,000 (36%) of roughly 5,500 compounds were called active. Roughly 18% stayed inconclusive and do not appear here. No stated cut-off is given here; in the data, active means normalized growth mostly below about 0.91 (no sharp cut-off); inconclusive means no clear call, values can overlap the other calls; inactive means mostly above about 0.92. The list shows a part of the results.
Test: chemical genetic growth profiling, strain panel (AID 1159580);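 further: tested at 20 µM; growth read once vehicle control cultures reached saturation at 30 °C; 1 = growth at the plate median or of vehicle wells; lower values mean less growth of the strain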
Conditions: growth OD

Measured: normalized growth

NC(=O)c1cnccn1
inactive: S. cerevisiae deletion strains, locus YJR075W, strain HOC1, hits give low values 1.03 | S. cerevisiae deletion strains, locus YKL009W, strain mrt4, hits give low values 1.02 | S. cerevisiae deletion strains, locus YKL068W, hits give low values 1 | S. cerevisiae deletion strains, locus YKL085W, strain MDH1 (second series), hits give low values 1.01 | S. cerevisiae deletion strains, locus YKL085W, strain MDH1, hits give low values 1.01 | S. cerevisiae deletion strains, locus YKL160W, strain elf1, hits give low values 0.967 | S. cerevisiae deletion strains, locus YKL190W, strain CNB1, hits give low values 1.01 | S. cerevisiae deletion strains, locus YKR001C, strain vps1, hits give low values 0.999 | S. cerevisiae deletion strains, locus YKR026C, strain gcn3, hits give low values 0.992 | S. cerevisiae deletion strains, locus YKR091W, strain srl3, hits give low values 0.99 | S. cerevisiae deletion strains, locus YLL001W, strain dnm1, hits give low values 0.955 | S. cerevisiae deletion strains, locus YLL026W, hits give low values 0.979 | S. cerevisiae deletion strains, locus YLL041C, strain sdh2, hits give low values 0.993 | S. cerevisiae deletion strains, locus YLR027C, strain aat2, hits give low values 0.976 | S. cerevisiae deletion strains, locus YLR039C, strain RIC1, hits give low values 1.05 | S. cerevisiae deletion strains, locus YLR058C, strain SHM2, hits give low values 1 | S. cerevisiae deletion strains, locus YLR102C, strain apc9, hits give low values 0.999 | S. cerevisiae deletion strains, locus YLR113W, strain HOG1, hits give low values 0.99 | S. cerevisiae deletion strains, locus YLR221C, strain rsa3, hits give low values 1.01 | S. cerevisiae deletion strains, locus YLR258W, strain gsy2, hits give low values 1.01 | S. cerevisiae deletion strains, locus YLR262C, strain YPT6 (second series), hits give low values 0.965 | S. cerevisiae deletion strains, locus YLR262C, strain YPT6, hits give low values 0.979 | S. cerevisiae deletion strains, locus YLR268W, strain sec22, hits give low values 1.05 | S. cerevisiae deletion strains, locus YLR320W, strain mms22, hits give low values 0.981 | S. cerevisiae deletion strains, locus YLR330W, strain CHS5, hits give low values 1.01 | S. cerevisiae deletion strains, locus YLR342W, strain FKS1 (second series), hits give low values 1.02 | S. cerevisiae deletion strains, locus YLR342W, strain FKS1, hits give low values 0.968 | S. cerevisiae deletion strains, locus YLR357W, strain rsc2, hits give low values 0.967 | S. cerevisiae deletion strains, locus YLR370C, strain arc18, hits give low values 0.999 | S. cerevisiae deletion strains, locus YLR371W, strain rom2, hits give low values 1.01 | S. cerevisiae deletion strains, locus YLR384C, strain iki3, hits give low values 0.977 | S. cerevisiae deletion strains, locus YLR418C, strain cdc73, hits give low values 1 | S. cerevisiae deletion strains, locus YML016C, strain PPZ1, hits give low values 1 | S. cerevisiae deletion strains, locus YML032C, strain rad52, hits give low values 1.02 | S. cerevisiae deletion strains, locus YML120C, strain ndi1, hits give low values 0.98 | S. cerevisiae deletion strains, locus YML124C, strain tub3, hits give low values 0.998 | S. cerevisiae deletion strains, locus YMR058W, strain fet3, hits give low values 0.98 | S. cerevisiae deletion strains, locus YMR078C, strain ctf18, hits give low values 1 | S. cerevisiae deletion strains, locus YMR125W, strain sto1, hits give low values 0.999 | S. cerevisiae deletion strains, locus YMR129W, hits give low values 0.993 | S. cerevisiae deletion strains, locus YMR205C, strain PFK2, hits give low values 0.998 | S. cerevisiae deletion strains, locus YMR223W, strain ubp8, hits give low values 0.985 | S. cerevisiae deletion strains, locus YMR231W, strain pep5, hits give low values 0.982 | S. cerevisiae deletion strains, locus YMR307W, strain GAS1, hits give low values 1.01 | S. cerevisiae deletion strains, locus YNL067W, strain RPL9B, hits give low values 1 | S. cerevisiae deletion strains, locus YNL071W, strain lat1, hits give low values 1.01 | S. cerevisiae deletion strains, locus YNL128W, strain TEP1, hits give low values 1.02 | S. cerevisiae deletion strains, locus YNL153C, strain GIM3, hits give low values 1 | S. cerevisiae deletion strains, locus YNL175C, strain NOP13, hits give low values 1 | S. cerevisiae deletion strains, locus YNL183C, strain NPR1, hits give low values 0.998 | S. cerevisiae deletion strains, locus YNL197C, strain WHI3, hits give low values 0.995 | S. cerevisiae deletion strains, locus YNL209W, strain ssb2, hits give low values 1 | S. cerevisiae deletion strains, locus YNL224C, strain SQS1, hits give low values 0.991 | S. cerevisiae deletion strains, locus YNL233W, strain BNI4, hits give low values 1.01 | S. cerevisiae deletion strains, locus YNL248C, strain rpa49, hits give low values 1.01 | S. cerevisiae deletion strains, locus YNL250W, strain rad50, hits give low values 0.998 | S. cerevisiae deletion strains, locus YNL271C, strain bni1, hits give low values 1 | S. cerevisiae deletion strains, locus YNL298W, strain CLA4, hits give low values 0.997 | S. cerevisiae deletion strains, locus YNL307C, strain MCK1, hits give low values 1.01 | S. cerevisiae deletion strains, locus YNL322C, strain KRE1 (second series), hits give low values 0.984 | S. cerevisiae deletion strains, locus YNR049C, strain mso1, hits give low values 0.998 | S. cerevisiae deletion strains, locus YNR052C, strain pop2, hits give low values 0.99 | S. cerevisiae deletion strains, locus YOL006C, strain TOP1, hits give low values 0.999 | S. cerevisiae deletion strains, locus YOL012C, strain htz1 1.57 | S. cerevisiae deletion strains, locus YOL147C, strain pex11, hits give low values 1 | S. cerevisiae deletion strains, locus YOR001W, strain rrp6, hits give low values 0.983 | S. cerevisiae deletion strains, locus YOR061W, strain CKA2, hits give low values 1 | S. cerevisiae deletion strains, locus YOR069W, strain VPS5, hits give low values 1.01 | S. cerevisiae deletion strains, locus YOR070C, strain gyp1, hits give low values 1 | S. cerevisiae deletion strains, locus YOR080W, strain dia2, hits give low values 0.978 | S. cerevisiae deletion strains, locus YOR083W, strain WHI5 (second series), hits give low values 1.02 | S. cerevisiae deletion strains, locus YOR083W, strain WHI5, hits give low values 0.955 | S. cerevisiae deletion strains, locus YOR106W, strain vam3, hits give low values 0.992 | S. cerevisiae deletion strains, locus YOR136W, strain idh2, hits give low values 0.988 | S. cerevisiae deletion strains, locus YOR144C, strain elg1, hits give low values 1 | S. cerevisiae deletion strains, locus YOR184W, strain ser1, hits give low values 1 | S. cerevisiae deletion strains, locus YOR231W, strain MKK1, hits give low values 1 | S. cerevisiae deletion strains, locus YOR265W, strain rbl2, hits give low values 0.985 | S. cerevisiae deletion strains, locus YOR270C, strain vph1, hits give low values 1.02 | S. cerevisiae deletion strains, locus YOR290C, strain snf2, hits give low values 1.02 | S. cerevisiae deletion strains, locus YOR316C, strain cot1, hits give low values 1.01 | S. cerevisiae deletion strains, locus YPL051W, strain arl3, hits give low values 0.993 | S. cerevisiae deletion strains, locus YPL055C, strain LGE1, hits give low values 0.976 and 0.968 | S. cerevisiae deletion strains, locus YPL078C, strain atp4, hits give low values 0.957 | S. cerevisiae deletion strains, locus YPL106C, strain sse1, hits give low values 0.97 | S. cerevisiae deletion strains, locus YPL240C, strain hsp82, hits give low values 0.979 | S. cerevisiae deletion strains, locus YPL241C, strain CIN2, hits give low values 1.01 | S. cerevisiae deletion strains, locus YPL256C, strain CLN2, hits give low values 1.02 | S. cerevisiae deletion strains, locus YPR119W, strain clb2, hits give low values 1.01 | S. cerevisiae deletion strains, locus YPR141C, strain kar3, hits give low values 0.993 | S. cerevisiae deletion strains, locus YPR163C, strain tif3, hits give low values 1.01 | S. cerevisiae deletion strains, locus YPR167C, strain met16, hits give low values 1.01 | S. cerevisiae deletion strains, strain wtn01, hits give low values 1 | S. cerevisiae strains, strain wild type, hits give low values 1.01
